# Assay results as given in PubChem BioAssay AID1159524 (National Center for Advancing Translational Sciences (NCATS), 2015).
# About 5,100 (1.2%) of roughly 410,000 compounds were called active. Another 8% or so got no clear call; they are omitted. Only a selection was taken, and actives are over-represented in it overall. Values without a mark were called inactive. Calls come from the whole dose curve; tested in HEK293T cells.
# Assay: High Throughput Screening for Foot and Mouth Disease Virus Antivirals; note: read-out not given here; nearly all actives have a fitted effect of over 45% in size
# Conditions: FMDV antiviral cell-based qHTS; series mostly up to 57.9 µM; activity change, negative = inhibition: at the top concentration
# % is set by controls: 0 for no effect and ±100 for the full control effect; potency is the fitted concentration of half-maximal effect.
Compound,"activity change, negative = inhibition [%]",Potency
CCCSc1ncc(Cl)c(C(=O)Nc2c(C(=O)Nc3ccccc3)oc3ccccc23)n1,–,inactive
CC1C(=O)N(Cc2ccccc2)c2ccccc2N1C(=O)c1ccccc1 (stereo not drawn),–,31.6 µM (active)
COc1cccc(Nc2ncc3ncc(=O)n(C4CC4)c3n2)c1,15.6,–
COCCNC(=O)c1cc(-c2cccc(Cl)c2)on1,33.4,–
CCn1cc(CN2CCC(C(=O)Nc3cccc(-c4cccc(Cl)c4)c3)CC2)c(C)n1,-17.4,–
O=C(CCCC(=O)N1CCN(c2cccc(Cl)c2)CC1)c1ccccc1,6.15,–
N#CC1=C(N)Oc2cc(O)ccc2C1C1CCCCC1 (stereo not drawn),-23.5,–
CC1=C(C(=O)OCc2ccccc2)C(c2ccco2)n2ncnc2N1 (stereo not drawn),–,28.2 µM (active)
O=C(NC(=S)NC1CCSC1=O)c1ccccc1F (stereo not drawn),48.4,–
COc1cc2c(cc1OC)[C@@H]1C(=O)c3ccc(O)c(CC=C(C)C)c3OC1CO2 (stereo partly drawn),-14.3,–
CCC(=O)Nc1ccc2nc(SCC(=O)N3CCc4ccccc43)sc2c1,-19.9,–
CCN1CCc2nc3sc(C(=O)Nc4ccccc4OC(F)(F)F)c(N)c3cc2C1,-10.2,–
CSc1nnc(NC(=O)c2nc(S(=O)(=O)Cc3ccc(C)cc3)ncc2Cl)s1,–,12.6 µM (active)
COc1ccc(CN2CCC3(CCC(CNC(=O)c4ccco4)O3)CC2)cc1OC (stereo not drawn),3.86,–
Cc1ccc(-c2nc(C#N)c(NCCCn3ccnc3)o2)cc1,57.1,–
CC(=O)c1ccc(NC(=O)c2ccc3c(Cl)c4c(nc3c2)CCCC4)cc1,–,22.4 µM (active)
Cc1cccc(CNC(=O)c2cnn(-c3nccc(-c4ccccc4F)n3)c2C2CC2)n1,-10.1,–
CC1Cc2cc(S(=O)(=O)CCC(=O)NCc3ccc(Cl)cc3)ccc2N1C(=O)C1CC1 (stereo not drawn),-1.27,–
CC1OC(OCC2OC(Oc3c(-c4ccc(O)c(O)c4)oc4cc(O)cc(O)c4c3=O)C(O)C(O)C2O)[C@@H](O)C(O)C1O (stereo partly drawn),3.27,–
N#CCCn1c(=O)c(-c2cc(F)cc(F)c2)nc2cnc(Oc3ccccc3)nc21,-7.27,–
Cc1cc(=O)[nH]c(SCc2ccc(Cl)cc2)n1,2.53,–

Compound,"activity change, negative = inhibition [%]",Potency
COc1ccc(CNC(=O)CSCc2nc(-c3ccccc3F)oc2C)cc1,-18.8,–
CCCCCc1c(Cc2ccccc2)ncn1CCc1ccccc1OC,–,35.5 µM (active)
CS(=O)(=O)N1CCC2(CCN(c3ccncc3)CC2)CC1,-17.3,–
Cc1ccc2oc(=O)c3cnn(CC(=O)N4CCN(c5cccc(Cl)c5)CC4)c3c2c1,-24.6,–
CCc1ccc(CNC(=O)c2ccc(CS(=O)c3ccc(Br)cc3)o2)cc1 (stereo not drawn),2.27,–
CC(C)(C)n1ncc2c(=O)n(Cc3ccc(Cl)cc3)cnc21,–,25.1 µM (active)
O=C(/C(=C/c1cccc(Cl)c1)c1nc2ccccc2[nH]1)c1ccccc1,–,7.94 µM (active)
Cc1ccc(-n2c(SCC(=O)c3ccccc3)nc3c([nH]c4ccccc43)c2=O)cc1,4.48,–
Cc1cccc2nc(-c3ccc(Cl)s3)c(Nc3ccc4c(c3)OCCO4)n12,42.3,–
Cc1csc2nc(COC(=O)c3ccccc3NC(=O)c3ccccc3Cl)cc(=O)n12,-8.02,–
COc1ccccc1CNc1ncncc1-c1cccc(NS(C)(=O)=O)c1,-15.9,–
CCc1nccn1S(=O)(=O)c1cccc([N+](=O)[O-])c1,-18.2,–
Cc1ccc(CSc2nc3ccsc3c(=O)n2CCC(C)C)cc1,-28.8,–
COc1ccc(CCNC(=O)CCn2c(=O)c3ccccc3n(CC(=O)NCC3CCCO3)c2=O)cc1OC (stereo not drawn),5.3,–
CCOC(=O)[C@]12Cc3ccccc3[C@H]1N(C1CCCCC1)C(=O)c1cc(OC)ccc12,–,10 µM (active)
C=CC(=O)c1ccc2ccccc2c1,-9.61,–
O=C(NCc1ccc(F)cc1)C1CCN(C(=O)Nc2ccc(F)cc2)CC1,-17,–
Cc1ccc(CN2CCCn3nc(C(=O)NCc4ccccc4Cl)cc3C2=O)cc1,-14.4,–
COc1cc(C(=O)Nc2cc(C(F)(F)F)ccc2N2CCOCC2)ccc1O,-19.9,–
CCCOc1cccc(C(=O)Nc2cccc(NC(=O)c3ccc(C(C)(C)C)cc3)c2)c1,27.4,–
COc1ccc(CNc2ncncc2-c2ccccc2C)c(OC)c1,-20.2,–

Compound,"activity change, negative = inhibition [%]",Potency
Cc1nc2cnc(N3CCNCC3)nc2n(CCc2ccccc2)c1=O,-8.91,–
CC(C)C1=CC2=CC[C@@H]3[C@](C)(CO)CCC[C@]3(C)C2CC1 (stereo partly drawn),-11,–
Oc1ccc2c(c1)OCC1c3cc4c(cc3OC21)OCO4 (stereo not drawn),20.9,–
Cc1ccc(OCCC(=O)OCC(=O)N2c3ccccc3NC(=O)C2(C)C)cc1,-21.8,–
Cc1nc2cc(NC(=O)[C@@H]3C[C@@H](Sc4ccccn4)CN3Cc3ccccc3C)ccc2s1,-2.38,–
Cc1cccc2nc(CSc3nc4[nH]ncc4c(=O)n3-c3cccc(Cl)c3)cc(=O)n12,–,15.8 µM (active)
Cc1ccc(-n2c(=O)c3cccnc3n2CC(=O)NCc2ccc(F)cc2)cc1C,2.88,–
CSc1ncnc2c1ncn2CC(=O)C1CCC2C3CCC4=CC(=O)CCC4(C)C3CCC12C (stereo not drawn),–,11.2 µM (active)
CCOC(=O)CSc1nc2ccc(C)cc2n2cnnc12,18.6,–
CCCS(=O)(=O)NCc1c(C)ncc2c1CCN(C(=O)c1ccc(F)c(F)c1)C2,-9.08,–
COc1ccc(Nc2ncnc3ccc(Br)cc23)c(OC)c1,–,3.98 µM (active)
Cc1[nH]c2ccccc2c1/C=C(/C#N)C(=O)NC(C)C,-22.7,–
COc1cccc(C(=O)N(Cc2cccc(Cl)c2)Cc2ccco2)c1,0,–
CCOC(=O)C1CCCN(C(=O)c2ccc(-n3ccc4ccccc43)s2)C1 (stereo not drawn),-12.6,–
CCOc1cccc(=NC2CCCCC2)c2c(C)[nH]c(C)c12,–,28.2 µM (active)
Cn1c(SCc2ccc(F)cc2)nnc1-c1ccncc1,-6.09,–
CC(=O)Nc1cc(C(=O)NCc2ccc(F)cc2Cl)ccc1Sc1ccc(Cl)cc1,-7.66,–
COc1cccc(CNc2nc(NCc3ccccc3OC)nc3ccsc23)c1,–,25.1 µM (active)
COCCn1c(SCC(=O)c2cc(C)ccc2C)nc2cc(C(=O)NC3CCCC3)ccc2c1=O,-5.56,–
O=C(C1CCC(Cn2c(=O)c3sccc3n(Cc3ccccc3F)c2=O)CC1)N1CCCCC1 (stereo not drawn),0,–
Cc1cnc(CNc2ncncc2-c2ccccc2Cl)cn1,-16.2,–
